Screening data as filed in PubChem BioAssay.
Most compounds without a hit are left out; they make up all but 11% or so of the library.
PNC assembly inh: inhibitors of perinucleolar compartment assembly; PC3M PTB-GFP, PNC prevalence imaging, 16 h; active compounds read low; activity change (PNC), negative = inhibition, % at 10 µM; actives 3.1% (n = 140,000); AID 2417;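 active = readout at or below -70, meaning at least 70% loss of cells showing the perinucleolar compartment, a nuclear body marking cancer cells; inconclusive = readout between -30 and a set limit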;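 also: plate controls were DMSO wells for no effect and camptothecin positive control wells for full effect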
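Read-out is percentage of cells bearing a perinucleolar compartment, from automated 20x imaging of fixed, Hoechst-stained PC3M PTB-GFP cells. Cells were seeded 4 h, then exposed 16 h to compound (23 nl of library stock) in duplicate plates.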
IMPase Li inh: membrane-permeable IMPase blocker, potentiated with lithium; CHO-M1 cells, IP1 TR-FRET (IP-One), carbachol + lithium; Potency, µM (series often up to 59.4 µM), for inactives: at the highest dose activity, negative = IMPase inhibition, most hits filed as inhibitors; actives 0.35% (n = 210,000);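 also: IP1 builds up when IMPase is blocked and the TR-FRET signal falls; potency is read from the fitted curve at half-maximal effect; plate controls were basal vehicle for no effect and high inhibitor control for full effect; nearly all actives have a fitted effect of over 50% in size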
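Test compounds were applied to CHO-M1 cells previously cultured for 16–30 h at 2000 per well. A small lithium amount accompanied them; after 30 min at 37C, IP1 was quantified by TR-FRET.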
HPGD inh: inhibitors of human 15-hydroxyprostaglandin dehydrogenase (HPGD); purified HPGD, NADH fluorescence kinetic, PGE2 substrate; AID 894; Potency, µM, without a hit: at the top dose activity change, negative = inhibition, hits mostly inhibitors; P15428; actives 4.3% (n = 150,000); active = well fitted inhibition curve with a large enough effect, not every such curve was filed as active; inconclusive = small, poorly fitted or top-dose-only effect, or another doubt; inactive = no such curve, though single readings can be large or run the other way; also: potency is read from the fitted curve at half-maximal effect
Target sequence (P15428 whole entry, looked up): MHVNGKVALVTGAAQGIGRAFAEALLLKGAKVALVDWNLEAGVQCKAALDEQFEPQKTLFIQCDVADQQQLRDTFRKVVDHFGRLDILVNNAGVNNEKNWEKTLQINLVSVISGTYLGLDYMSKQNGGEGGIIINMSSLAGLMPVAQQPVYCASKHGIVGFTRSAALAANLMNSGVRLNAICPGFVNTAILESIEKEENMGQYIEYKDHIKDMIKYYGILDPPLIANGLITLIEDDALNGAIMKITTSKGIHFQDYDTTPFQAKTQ
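20 nM HPGD preincubated 15 min at room temperature with compound in 50 mM Tris-HCl pH 8, 0.01% Tween 20. Started with 1 mM NAD+ and 30 uM prostaglandin E2; NADH fluorescence (360/450 nm) read 5 times over 30-s intervals, last minus first.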
IMPase inh: membrane-permeable compound that blocks inositol monophosphatase. CHO-M1 cells, IP1 accumulation, HTRF TR-FRET ratio. inhibition (IP1 accumulation), % at 46.1 µM. 120,000 tested, under 10 active; active = well fitted curve in the direction sought with a large enough effect in the signal ratio, not every such curve was filed as active; inconclusive = small, poorly fitted or top-dose-only effect, or a change in a side signal; inactive = no such curve, though single readings can be large or run the other way; the % refers to the signal ratio;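 also: cells stimulated with carbachol in lithium chloride buffer; plate controls were DMSO basal wells for no effect and reference inhibitor wells for full effect; higher means more IMPase inhibition seen as more IP1 and lower FRET ratio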
Target sequence (P97697 whole entry, looked up): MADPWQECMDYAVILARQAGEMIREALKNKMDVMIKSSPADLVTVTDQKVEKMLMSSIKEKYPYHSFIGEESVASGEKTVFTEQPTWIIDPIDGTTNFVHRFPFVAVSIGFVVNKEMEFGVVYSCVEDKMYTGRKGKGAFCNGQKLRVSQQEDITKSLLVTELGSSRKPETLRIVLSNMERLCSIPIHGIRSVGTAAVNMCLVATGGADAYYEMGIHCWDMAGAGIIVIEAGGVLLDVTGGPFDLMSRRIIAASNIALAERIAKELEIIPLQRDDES
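The IP-One HTRF competitive assay in carbachol-stimulated CHO-M1 cells quantifies cellular IP1. Compounds spanned up to 46 uM final, and activity is expressed as AC50 from concentration-response fits of the ratio and donor data.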
12-hLO inh: inhibitors of human 12-lipoxygenase (ALOX12); Potency, µM (doses to about 57.1 µM), inactives show at the highest dose activity change, negative = inhibition, most hits filed as inhibitors; purified 12-hLO, xylenol orange hydroperoxide absorbance; actives 0.12% (n = 150,000); P18054; also: potency is read from the fitted curve at half-maximal effect; nearly all actives have a fitted effect of over 55% in size
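Hydroperoxide formation by human 12-lipoxygenase from 40 uM arachidonic acid was followed colorimetrically via ferric-xylenol orange complex, using the 573/405 nm absorbance ratio. Enzyme concentration was 150 nM, with 30 min reaction at room temperature.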
ALDH1A1 inh: blocks purified human ALDH1A1 activity. AID 1030. Purified ALDH1A1, NADH fluorescence, propionaldehyde substrate. actives 7.3% (n = 220,000). Potency, µM (doses to about 75.3 µM), inactives show top-dose activity, negative = inhibition, most hits filed as inhibitors; active = well fitted inhibition curve with a large enough effect, not every such curve was filed as active; inconclusive = small, poorly fitted or top-dose-only effect, or another doubt; inactive = no such curve, though single readings can be large or run the other way;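 also: potency is read from the fitted curve at half-maximal effect; plate controls were no enzyme wells and a reference inhibitor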
Starred values were filed as active, the others as inactive; u = inconclusive; x = not tested or not shown; [ ] = dose if it differs, or a comment. Unless noted, calls follow the shape of the dose curve; as a rule, active = well fitted curve in the direction sought with a large enough effect; inconclusive = small, poorly fitted or top-dose-only effect, or another doubt; inactive = no such curve, though single readings can be large; an effect the other way counts as inactive or inconclusive. Unless noted, % is scaled to controls: 0 for no effect and ±100 for the full control effect.

SMILES	PNC assembly inh	IMPase Li inh	HPGD inh	IMPase inh	12-hLO inh	ALDH1A1 inh
O=Cc1ccc(Oc2ccc(F)cc2)nc1	x	-14%	x	x	x	16µM*
CCCCCCCC1=CC2=CC(=O)C(C)(O)C(=O)C2=CN1CCCC (stereo not given)	x	x	x	x	x	-2%[13.5 µM]
COc1cc(/C=C(\C#N)C(N)=O)cc(CSc2nc3ccccc3s2)c1O	x	29%	40µM*	4	-8%	u
CCOc1ccccc1C(=O)NC(C)c1ccc2c(c1)OCO2 (stereo not given)	-103*	32%	u	-11	1%	12%
COc1ccc(OC)c(NC(=O)CCc2nc(-c3ccc(C)cc3)no2)c1	x	x	x	1	x	x
Cc1ccc(/C=C/C(=O)NCc2cccs2)o1	x	12%	x	x	x	4µM*
NCC(=O)O	x	7%	1%	6	-4%	-4%
O=C(O)c1ccc(N/N=C/c2ccc(F)c(F)c2)cc1	u	-10%	-22%	2	-13%	-5%
Cc1ccc(S(=O)(=O)Oc2ccc(/C=C(/NC(=O)c3ccccc3)C(=O)NC(C)C(=O)O)cc2)cc1 (stereo not given)	x	-1%	x	x	x	4µM*
Fc1ccc(N2CCN(Cc3nnc(-c4ccccc4Cl)o3)CC2)cc1	x	x	x	12	x	x
Nc1nc(-c2cccs2)c(NC(=O)c2ccccc2)s1	-26	11%[38.3 µM]	-6%	21	-20%	20µM*
O=C(CSc1nnnn1-c1ccc(O)cc1)Nc1cccc(S(=O)(=O)N2CCCC2)c1	-21	20%[38.3 µM]	-6%	2	-2%	-1%
c1ccc(-c2nn3c(Cn4nnc5ccccc54)nnc3s2)cc1	13	8%[38.3 µM]	10µM*	-4	-6%	3.2µM*
COc1ccc(NC(=O)NCCN2C(=O)C3C4C=CC(C4)C3C2=O)cc1 (stereo not given)	-82*	4%	2%	-4	-6%	u
CC(C)C[C@H](N)C(=O)N[C@H](C(=O)N[C@H](C(=O)N[C@@H](Cc1ccc(O)cc1)C(=O)N1CCC[C@H]1C(=O)N[C@@H](Cc1c[nH]c2ccccc12)C(=O)N[C@H](C(=O)N[C@@H](CCC(N)=O)C(=O)N[C@@H](CCCN=C(N)N)C(=O)O)[C@@H](C)O)C(C)C)C(C)C	x	-5%	x	x	x	18%
CSc1ccccc1OC1CCN(Cc2ccccc2)CC1	-109*	-1%	-13%	x	-5%	-2%
O=c1oc2c3c4c(cc2s1)CCCN4CCC3	8	20%[38.3 µM]	22µM*	8	-11%	25µM*
COc1ccc(CN(C)c2ncnc(N)n2)cc1	2	-4%[38.3 µM]	-5%	0	0%	18%
Cc1c(C(=O)O)nc(/C=C\C(=O)O)[nH]c1=O	x	-1%	-5%	x	-1%[11.4 µM]	20%[13.5 µM]
O=[N+]([O-])c1ccc(N2CCCCCC2)c(S(=O)(=O)N2CCCCC2)c1	22	9%[38.3 µM]	-13%	9	-11%	25µM*
O=[n+]1c2c(n([O-])c3cc(F)c(F)cc31)CCCC2	8	3%[38.3 µM]	18µM*	-13	0%	u
C=CCn1c(SCC(=O)NC2CCCCC2)nnc1-c1sc(N)nc1C	u	3%	-17%	-1	6%	-11%
O=C(O)c1c(-c2c3ccc(=O)cc-3oc3cc(O)ccc23)cc2ccccc2c1-c1ccccc1	x	-5%	-6%	x	10%[11.4 µM]	10%[13.5 µM]
COc1cccc(-c2nc(N3CCNCC3)c3ccccc3n2)c1	x	21%	-6%	x	4%	1%
Cc1cc(C(=O)OCC(=O)N2CC(C)CC(C)C2)c(C)o1 (stereo not given)	23	6%[38.3 µM]	-8%	1	0%	14µM*
SMILES	PNC assembly inh	IMPase Li inh	HPGD inh	IMPase inh	12-hLO inh	ALDH1A1 inh
CC1CCCCN1C(=O)CSc1nnc(-c2ccccc2Cl)o1 (stereo not given)	x	x	x	7	x	x
Cc1ccccc1-c1n[nH]c(=S)n1Cc1ccccc1	x	9%	x	x	x	-1%
COCCn1c(SCC(=O)c2ccc(Cl)cc2)nnc1C(C)C	19	14%[38.3 µM]	u	-8	-15%	9.5µM*
COc1cc2[nH]cc(C(=O)NCCc3ccccc3)c(=O)c2cc1OC	-100*	4%	u	9	-1%	u
CCCN1C2CCCC1CC(NC(=O)Nc1cccc(C(C)=O)c1)C2 (stereo not given)	u	28%[38.3 µM]	0%	-8	3%	9%
COCc1cc(=O)[nH]c2cc(NC(=O)C(C)(C)CCl)c(C)cc12	u	2%[38.3 µM]	-22%	6[1.84 µM]	0%	u
N#C/C(=C/c1ccc(N2CCCCC2)o1)C(=O)Nc1ccc(Cl)cc1	-123*	-2%	-9%	-1	-4%	-11%
Cc1ccc(S(=O)(=O)NC(CC(=O)N2CCc3ccccc32)c2ccco2)cc1 (stereo not given)	16	-14%[38.3 µM]	-3%	14	-8%	14µM*
CCC(=O)NC1CCc2cccc(OC)c2C1 (stereo not given)	x	-6%	x	x	x	5%
FC(F)(F)c1cc(NC(=S)NC23CC4CC(CC(C4)C2)C3)cc(C(F)(F)F)c1	x	54%	-3%	x	x	0%
CCN(CC)S(=O)(=O)c1cc(C(=O)Nc2cccnc2)ccc1Cl	u	44%[38.3 µM]	-7%	7	0%	4.5µM*
CCOc1ccc(N=Nc2c(N)[nH][nH]c2=O)cc1	u	40%	-13%	x	-1%	19µM*
Cc1cccc(C)c1OCC(=O)N/N=C/C=C/c1ccco1	x	-7%	x	x	x	13µM*
O=C1NC(c2ccc(Cl)cc2)Nc2ccccc21 (stereo not given)	x	-16%	x	x	x	u
CCc1ccc2c(-c3cccc(Cl)c3)nc(=O)n(CC)c2n1	x	9%	-12%	-8	-17%	u
CN(C)S(=O)(=O)c1ccc(C(=O)Nc2ccccc2SCCC#N)cc1	x	2%	x	x	x	16µM*
CN1C(=O)C(O)(CC(=O)/C=C/c2ccco2)c2cc(Br)ccc21 (stereo not given)	x	8%	x	x	x	24µM*
